# According to the supplement of paper PMC11732987, “Enantioselective OTUD7B fragment discovery through chemoproteomics screening and high-throughput optimisation” (Communications Chemistry, 2025):
# Values without a mark were called inactive.
# Columns and labels:
# Assay in all cases: log2 ratio of Biotin-Ahx-Ub-VS probe labelling (fragment/DMSO); higher = less target engagement (more negative = stronger competition), active = hit call of the paper (q ≤ 0.05, log2 ratio ≤ -1)
# Details in all cases: compound concentration: 200 uM; treatment time: 3 h
# [1] = target: T1, USP19 (UniProt O94966)
# T1 sequence (whole entry): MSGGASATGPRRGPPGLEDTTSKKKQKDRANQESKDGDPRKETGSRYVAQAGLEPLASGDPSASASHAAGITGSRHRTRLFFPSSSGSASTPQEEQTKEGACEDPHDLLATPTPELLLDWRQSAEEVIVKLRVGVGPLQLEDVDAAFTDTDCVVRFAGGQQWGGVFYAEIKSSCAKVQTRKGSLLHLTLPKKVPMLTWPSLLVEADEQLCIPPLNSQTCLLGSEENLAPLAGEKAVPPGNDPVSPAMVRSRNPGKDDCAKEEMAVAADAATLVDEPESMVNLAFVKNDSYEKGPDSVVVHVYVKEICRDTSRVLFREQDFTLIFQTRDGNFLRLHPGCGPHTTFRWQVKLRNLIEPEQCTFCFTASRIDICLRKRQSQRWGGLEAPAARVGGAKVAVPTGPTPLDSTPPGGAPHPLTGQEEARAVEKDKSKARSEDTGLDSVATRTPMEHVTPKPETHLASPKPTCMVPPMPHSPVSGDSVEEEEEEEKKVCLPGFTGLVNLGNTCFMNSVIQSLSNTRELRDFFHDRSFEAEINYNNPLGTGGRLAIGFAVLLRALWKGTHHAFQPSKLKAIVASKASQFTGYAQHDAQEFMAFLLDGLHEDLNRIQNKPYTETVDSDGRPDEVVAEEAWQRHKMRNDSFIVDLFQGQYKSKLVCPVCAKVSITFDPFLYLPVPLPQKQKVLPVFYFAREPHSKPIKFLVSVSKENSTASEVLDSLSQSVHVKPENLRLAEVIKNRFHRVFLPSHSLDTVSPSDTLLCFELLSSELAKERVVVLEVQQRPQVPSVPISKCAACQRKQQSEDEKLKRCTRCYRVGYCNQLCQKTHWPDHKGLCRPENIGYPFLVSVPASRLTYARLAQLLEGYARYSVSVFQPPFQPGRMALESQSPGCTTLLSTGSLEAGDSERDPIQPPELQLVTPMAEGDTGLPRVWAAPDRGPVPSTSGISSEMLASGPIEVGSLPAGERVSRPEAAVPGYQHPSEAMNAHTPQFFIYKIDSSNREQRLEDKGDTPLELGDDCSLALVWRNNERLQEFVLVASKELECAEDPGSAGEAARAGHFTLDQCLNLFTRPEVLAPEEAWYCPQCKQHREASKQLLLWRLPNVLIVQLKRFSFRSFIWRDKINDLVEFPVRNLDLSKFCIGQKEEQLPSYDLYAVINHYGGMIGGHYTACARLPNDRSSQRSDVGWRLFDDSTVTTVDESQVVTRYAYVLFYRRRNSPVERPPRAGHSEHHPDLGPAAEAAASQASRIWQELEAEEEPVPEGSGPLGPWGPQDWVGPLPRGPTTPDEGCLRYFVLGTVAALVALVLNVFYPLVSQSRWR
# In short: (§1)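 HEK293T lysate in Tris/CHAPS/IGEPAL buffer with protease inhibitors (495 µg per sample) was given fragment at 200 µM or vehicle for 3 h, in triplicate. It then received Biotin-Ahx-Ub-VS at 0.5 µM final for 1 h. Labelled DUBs were NeutrAvidin-enriched, digested with LysC and trypsin, and run by diaPASEF LC-MS/MS. Values are average log2 fragment/vehicle ratios by unpaired t-test on global-median-normalised Spectronaut quantities of proteins with ≥2 unique peptides.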
# [2] = target: USP24 (UniProt Q9UPU5)
# In short: as §1
# [3] = target: T2, USP25 (UniProt Q9UHP3)
# T2 sequence (whole entry): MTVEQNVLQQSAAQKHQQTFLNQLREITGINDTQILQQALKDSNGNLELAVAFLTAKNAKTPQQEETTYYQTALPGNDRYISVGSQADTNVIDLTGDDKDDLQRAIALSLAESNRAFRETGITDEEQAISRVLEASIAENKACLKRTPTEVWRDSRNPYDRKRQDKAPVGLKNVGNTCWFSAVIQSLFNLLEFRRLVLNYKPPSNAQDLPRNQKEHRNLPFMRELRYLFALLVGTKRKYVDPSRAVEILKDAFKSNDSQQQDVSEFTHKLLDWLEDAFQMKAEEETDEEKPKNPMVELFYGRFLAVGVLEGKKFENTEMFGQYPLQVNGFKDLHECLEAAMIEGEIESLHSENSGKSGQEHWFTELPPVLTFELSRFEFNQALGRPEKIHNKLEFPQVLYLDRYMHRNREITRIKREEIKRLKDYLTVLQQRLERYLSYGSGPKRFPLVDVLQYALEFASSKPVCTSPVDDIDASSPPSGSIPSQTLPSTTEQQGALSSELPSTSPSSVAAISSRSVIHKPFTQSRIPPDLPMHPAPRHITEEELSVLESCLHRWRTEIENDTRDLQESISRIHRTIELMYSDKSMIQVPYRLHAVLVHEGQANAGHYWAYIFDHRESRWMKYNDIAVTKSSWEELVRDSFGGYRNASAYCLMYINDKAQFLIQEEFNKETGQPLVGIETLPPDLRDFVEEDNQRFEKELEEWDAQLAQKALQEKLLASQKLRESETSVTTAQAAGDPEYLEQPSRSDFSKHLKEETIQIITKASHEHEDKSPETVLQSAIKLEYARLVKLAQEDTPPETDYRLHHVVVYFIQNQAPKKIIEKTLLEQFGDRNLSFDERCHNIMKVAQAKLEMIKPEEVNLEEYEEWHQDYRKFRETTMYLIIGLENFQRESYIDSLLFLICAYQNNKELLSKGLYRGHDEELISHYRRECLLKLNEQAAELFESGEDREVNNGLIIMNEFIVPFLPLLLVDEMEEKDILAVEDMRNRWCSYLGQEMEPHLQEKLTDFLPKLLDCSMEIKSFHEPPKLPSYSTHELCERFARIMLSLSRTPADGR
# In short: as §1
# [4] = target: T3, USP28 (UniProt Q96RU2)
# T3 sequence (whole entry): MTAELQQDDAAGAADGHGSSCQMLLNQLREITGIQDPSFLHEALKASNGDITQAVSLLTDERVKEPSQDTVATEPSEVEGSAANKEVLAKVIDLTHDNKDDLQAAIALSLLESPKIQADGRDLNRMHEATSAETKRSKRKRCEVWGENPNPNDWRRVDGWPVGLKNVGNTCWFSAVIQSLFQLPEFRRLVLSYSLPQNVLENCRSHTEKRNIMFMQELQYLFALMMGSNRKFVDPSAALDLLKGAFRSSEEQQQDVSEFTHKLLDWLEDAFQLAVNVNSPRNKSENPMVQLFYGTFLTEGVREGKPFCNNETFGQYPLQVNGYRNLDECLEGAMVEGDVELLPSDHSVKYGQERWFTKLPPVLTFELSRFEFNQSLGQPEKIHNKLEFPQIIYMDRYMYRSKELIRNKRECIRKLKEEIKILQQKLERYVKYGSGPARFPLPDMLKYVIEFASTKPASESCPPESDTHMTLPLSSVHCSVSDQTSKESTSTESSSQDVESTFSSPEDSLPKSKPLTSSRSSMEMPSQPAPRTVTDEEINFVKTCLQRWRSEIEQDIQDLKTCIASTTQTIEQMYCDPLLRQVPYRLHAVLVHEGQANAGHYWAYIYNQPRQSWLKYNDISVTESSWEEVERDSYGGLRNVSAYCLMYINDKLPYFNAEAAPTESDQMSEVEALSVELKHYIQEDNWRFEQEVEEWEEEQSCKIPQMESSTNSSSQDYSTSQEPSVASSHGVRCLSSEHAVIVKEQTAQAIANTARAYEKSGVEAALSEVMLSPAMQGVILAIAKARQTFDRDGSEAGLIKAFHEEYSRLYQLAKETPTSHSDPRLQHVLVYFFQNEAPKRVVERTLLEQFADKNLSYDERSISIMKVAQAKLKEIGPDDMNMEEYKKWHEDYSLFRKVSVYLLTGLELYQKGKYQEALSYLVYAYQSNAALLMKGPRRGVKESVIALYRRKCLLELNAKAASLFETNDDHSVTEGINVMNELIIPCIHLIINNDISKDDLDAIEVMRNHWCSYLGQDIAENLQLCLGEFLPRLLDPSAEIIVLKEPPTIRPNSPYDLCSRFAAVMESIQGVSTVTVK
# In short: as §1
# Sequence of USP24 (Q9UPU5 whole entry): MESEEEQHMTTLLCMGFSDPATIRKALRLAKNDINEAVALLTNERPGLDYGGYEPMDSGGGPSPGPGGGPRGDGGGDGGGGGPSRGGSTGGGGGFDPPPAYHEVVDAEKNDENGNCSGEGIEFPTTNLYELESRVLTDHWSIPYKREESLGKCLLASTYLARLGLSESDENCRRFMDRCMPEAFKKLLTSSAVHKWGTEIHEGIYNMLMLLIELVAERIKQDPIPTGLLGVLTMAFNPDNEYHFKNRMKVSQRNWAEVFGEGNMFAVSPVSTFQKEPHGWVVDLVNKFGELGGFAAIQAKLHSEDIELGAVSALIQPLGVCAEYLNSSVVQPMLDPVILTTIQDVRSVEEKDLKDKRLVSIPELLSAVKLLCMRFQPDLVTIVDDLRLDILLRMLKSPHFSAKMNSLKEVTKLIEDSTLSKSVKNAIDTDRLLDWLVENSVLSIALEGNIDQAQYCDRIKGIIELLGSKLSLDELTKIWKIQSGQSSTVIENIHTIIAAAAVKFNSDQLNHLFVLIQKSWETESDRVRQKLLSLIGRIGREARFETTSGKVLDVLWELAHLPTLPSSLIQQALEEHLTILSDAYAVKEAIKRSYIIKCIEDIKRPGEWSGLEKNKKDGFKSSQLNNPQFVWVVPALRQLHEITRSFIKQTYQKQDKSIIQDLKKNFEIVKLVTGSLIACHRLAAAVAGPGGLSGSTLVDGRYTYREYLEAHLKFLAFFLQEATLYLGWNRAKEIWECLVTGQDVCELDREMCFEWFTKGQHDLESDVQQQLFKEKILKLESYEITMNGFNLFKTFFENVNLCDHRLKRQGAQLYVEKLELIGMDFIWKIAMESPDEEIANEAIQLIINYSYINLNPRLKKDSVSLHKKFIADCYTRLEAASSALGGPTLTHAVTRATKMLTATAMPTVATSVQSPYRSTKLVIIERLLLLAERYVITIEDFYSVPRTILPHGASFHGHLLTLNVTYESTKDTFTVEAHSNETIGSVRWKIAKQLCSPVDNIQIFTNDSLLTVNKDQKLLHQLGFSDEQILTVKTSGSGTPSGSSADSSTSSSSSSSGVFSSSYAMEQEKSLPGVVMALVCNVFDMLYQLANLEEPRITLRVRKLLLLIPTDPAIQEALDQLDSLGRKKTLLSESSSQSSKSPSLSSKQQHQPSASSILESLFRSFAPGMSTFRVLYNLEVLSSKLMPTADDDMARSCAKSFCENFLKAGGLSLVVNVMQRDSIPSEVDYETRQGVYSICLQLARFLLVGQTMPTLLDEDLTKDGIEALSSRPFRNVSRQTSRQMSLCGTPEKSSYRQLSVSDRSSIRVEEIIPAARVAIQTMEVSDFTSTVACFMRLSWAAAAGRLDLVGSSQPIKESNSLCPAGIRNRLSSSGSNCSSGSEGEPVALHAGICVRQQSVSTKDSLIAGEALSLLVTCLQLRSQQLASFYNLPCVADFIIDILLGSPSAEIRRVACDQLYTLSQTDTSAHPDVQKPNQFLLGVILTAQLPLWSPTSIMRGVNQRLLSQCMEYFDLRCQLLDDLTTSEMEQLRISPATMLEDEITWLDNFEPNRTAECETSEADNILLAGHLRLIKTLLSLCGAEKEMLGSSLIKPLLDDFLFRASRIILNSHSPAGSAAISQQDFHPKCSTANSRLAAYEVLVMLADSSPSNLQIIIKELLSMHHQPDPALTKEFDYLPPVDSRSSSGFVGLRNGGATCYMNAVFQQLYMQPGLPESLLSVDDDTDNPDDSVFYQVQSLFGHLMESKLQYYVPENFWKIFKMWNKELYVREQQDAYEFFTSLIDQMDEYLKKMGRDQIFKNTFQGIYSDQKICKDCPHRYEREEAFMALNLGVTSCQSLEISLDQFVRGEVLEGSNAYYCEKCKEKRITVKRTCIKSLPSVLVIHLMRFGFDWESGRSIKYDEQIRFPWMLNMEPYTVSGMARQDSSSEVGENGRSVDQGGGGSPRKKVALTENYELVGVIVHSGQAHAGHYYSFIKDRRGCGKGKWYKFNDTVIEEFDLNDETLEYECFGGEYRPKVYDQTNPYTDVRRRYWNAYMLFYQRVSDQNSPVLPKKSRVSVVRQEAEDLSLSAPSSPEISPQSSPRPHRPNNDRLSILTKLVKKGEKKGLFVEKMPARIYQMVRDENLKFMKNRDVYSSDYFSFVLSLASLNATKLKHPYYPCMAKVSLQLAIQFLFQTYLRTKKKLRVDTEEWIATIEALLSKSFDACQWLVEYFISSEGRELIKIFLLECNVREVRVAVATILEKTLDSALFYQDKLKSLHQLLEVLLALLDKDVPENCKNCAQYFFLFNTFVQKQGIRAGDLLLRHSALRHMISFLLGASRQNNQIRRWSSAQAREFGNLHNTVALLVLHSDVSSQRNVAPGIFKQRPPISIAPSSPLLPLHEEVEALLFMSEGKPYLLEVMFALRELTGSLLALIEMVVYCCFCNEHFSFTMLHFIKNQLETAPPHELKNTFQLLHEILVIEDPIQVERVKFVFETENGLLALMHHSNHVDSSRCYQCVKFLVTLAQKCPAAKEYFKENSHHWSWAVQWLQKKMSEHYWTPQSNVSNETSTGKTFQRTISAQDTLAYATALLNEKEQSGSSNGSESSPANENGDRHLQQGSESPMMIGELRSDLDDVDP
compound,measurement,setting,value
COc1ccc(Cl)cc1NC(=O)CCl,log2 ratio of Biotin-Ahx-Ub-VS probe labelling,[1],-0.52
same,log2 ratio of Biotin-Ahx-Ub-VS probe labelling,[2],-1.54 (active)
same,log2 ratio of Biotin-Ahx-Ub-VS probe labelling,[3],-0.784
same,log2 ratio of Biotin-Ahx-Ub-VS probe labelling,[4],-0.959
